Bioassay records as filed in PubChem.
SENP6 inh = blocks the human protease SENP6 | hit rate 1.8% among 330,000 | Recombinant SENP6 catalytic domain, aminoluciferin luminescence | inhibition, % at 10 µM | Q9GZR1;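 active means inhibition above about 50% at the single tested dose, limit read from the data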;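 further: plate controls were DMSO wells with enzyme for no effect and DMSO wells lacking enzyme for full effect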
Platelet DG rel = modulates dense granule release in human platelets; human platelet-rich plasma, SFLLRN dense granule ATP release, luminescence; inhibition, %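 (compounds screened at 7.5 µM in platelet-rich plasma)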; hit rate 0.22% among 300,000;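 active means mean replicate score, as percent of positive control, at or above 50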
SENP8 block-1 = blocks the human protease SENP8. inhibition, % at 10 µM. purified SENP8, Z-RLRGG-aminoluciferin cleavage, luminescence. AID 2540. hit rate 1.2% among 330,000. Q96LD8; in the data active means inhibition above about 50%
Target sequence (Q96LD8 whole entry, looked up): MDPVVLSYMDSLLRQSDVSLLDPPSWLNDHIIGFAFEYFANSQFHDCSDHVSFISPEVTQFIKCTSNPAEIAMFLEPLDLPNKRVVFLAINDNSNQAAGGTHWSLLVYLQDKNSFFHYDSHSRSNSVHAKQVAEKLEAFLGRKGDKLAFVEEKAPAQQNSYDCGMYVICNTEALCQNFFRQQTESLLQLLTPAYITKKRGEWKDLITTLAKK
SENP7 block = blocks the human protease SENP7 | inhibition, % at 5 µM | AID 434973 | Q9BQF6 | recombinant SENP7, Z-RLRGG-aminoluciferin luminescence, 40 min | hit rate 1.5% among 330,000;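 active means inhibition above about 50% at the single test dose, limit read from the data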;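 further: plate controls were DMSO with enzyme for no effect and no enzyme buffer wells for full effect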
SENP8 block-2 = blocks human SENP8 cleavage of Nedd8 substrate | hit rate 0.64% among 360,000 | recombinant SENP8, Nedd8 substrate fluorescence | inhibition, % at 20 µM; in the data active means inhibition mostly above about 40%, no sharp cut-off; inactive means mostly below about 27%
SENP8 conf = confirmation of human SENP8 protease inhibitors | shares compounds with SENP7 block | Recombinant SENP8, Z-RLRGG-aminoluciferin luminescence, 60 min | inhibition, % at 12.5 µM | hit rate 40% among 6,200;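 active means mean inhibition across replicates above about 50%, limit read from the data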
SENP6 conf = confirmation of human SENP6 protease inhibitors; recombinant SENP6, Z-RLRGG-aminoluciferin luminescence; shares compounds with SENP7 block; hit rate 58% among 6,200; inhibition, % at 12.5 µM
SENP7 confirm = human SENP7 inhibition, confirmed. shares compounds with SENP7 block. recombinant SENP7, Z-RLRGG-aminoluciferin luminescence, 40 min. inhibition, % at 12.5 µM. hit rate 69% among 6,200. AID 488917
Casp3 select = caspase-3 inhibition (SENP selectivity assay) | shares compounds with SENP7 block | purified caspase-3, Z-DEVD-aminoluciferin luminescence, 60 min | inhibition, % at 12.5 µM | hit rate 60% among 6,200;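 active means mean inhibition above about 50%, limit read from the data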;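 further: plate controls were enzyme with DMSO for no effect and wells without caspase-3 for full effect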
Target sequence (P42574 28-227 limits assumed): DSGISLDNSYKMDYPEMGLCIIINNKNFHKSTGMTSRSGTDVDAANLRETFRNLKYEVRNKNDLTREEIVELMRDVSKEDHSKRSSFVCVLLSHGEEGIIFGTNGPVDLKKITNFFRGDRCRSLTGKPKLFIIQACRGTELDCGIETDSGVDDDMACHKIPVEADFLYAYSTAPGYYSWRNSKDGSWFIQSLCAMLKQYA
SENP luc ctr = luminescence interference (SENP counter-screen); shares compounds with SENP7 block; Pre-incubated SENP8/Z-RLRGG-aminoluciferin, luciferase luminescence interference; inhibition, % at 12.5 µM; hit rate 39% among 6,200;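 active means mean inhibition above about 50% when retested at one dose, limit read from the data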;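 further: plate controls were DMSO wells with completed reaction for no effect and substrate without enzyme for full effect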
The depositor's hits bear a star; i = inactive; ? = inconclusive; · = no result shown. Only some compounds are listed: those with a hit (about 2.4% of all), similar ones and a draw of the others.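 How the source made its calls, unless noted: active means mean inhibition above about 50% in the one-dose retest (limit read from the data); inactive means the rest.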

SMILES	SENP6 inh	Platelet DG rel	SENP8 block-1	SENP7 block	SENP8 block-2	SENP8 conf	SENP6 conf	SENP7 confirm	Casp3 select	SENP luc ctr
COc1cccc(C(=O)/C=C/Nc2cccc(O)c2)c1	96.3*	67.6*	95.4*	99.8*	-77.7	99.0*	100.2*	103.3*	97.8*	97.9*
NC(=O)CC1Nc2cccc3cccc(c23)NC1=O (stereo not given)	90.6*	7.8	77.4*	34.2	-19.3	-2.1	6.1	6.4	1.0	-1.7
COc1ccc(C(=O)O/N=C2\CCCc3nonc32)cc1	-4.0	-14.4	1.5	0.1	17.8	·	·	·	·	·
Cc1nn(C(=O)c2c(-c3ccccc3)noc2C)c(C)c1N=Nc1cc(C(F)(F)F)cc(C(F)(F)F)c1	19.5	0.2	-2.8	5.5	25.1	·	·	·	·	·
Cc1cccc(C(=O)NC2CCCCCCC2)c1	11.0	-4.0	-12.8	4.5	11.7	·	·	·	·	·
O=C(CN1C(=O)NC2(CCCCCCC2)C1=O)NCc1ccc(Cl)cc1	-17.2	·	-10.4	9.3	7.9	·	·	·	·	·
CNC(=O)c1ccc(-c2sc3nc(N4CCOCC4)c4c(c3c2N)CCCC4)o1	54.8*	2.5	4.6	34.9	-251.4	2.4	8.5	5.3	4.0	-0.7
Cc1cc(COc2ccccc2)oc1C(=O)O	95.2*	-11.4	97.4*	99.7*	20.7	98.7*	99.6*	102.8*	88.5*	98.0*
O=C(Nc1ccc(F)cc1F)c1noc2c1CCC2	43.6	1.0	17.2	53.0*	13.7	27.8	38.7	76.7*	69.1*	16.4
CC(C)CNC(=O)c1ccccc1NC(=O)CN(c1ccccc1)S(=O)(=O)N(C)C	9.3	-2.7	4.3	-3.4	-16.2	·	·	·	·	·
CC(C)Cn1cc(C(=O)NCc2cccs2)c2c3ccccc3n(C)c2c1=O	2.8	3.8	5.0	61.7*	-314.0	-1.0	-0.4	-5.2	-1.5	-6.0
Cc1cc2nc(-c3cccnc3SCC(=O)NCc3ccco3)[nH]c2cc1C	83.8*	15.8	74.5*	88.1*	-289.5	90.7*	89.5*	97.8*	90.3*	85.7*
O=C(Nc1ccc(N2CCOCC2)cc1)c1nc2ccccc2s1	95.1*	88.0*	74.8*	97.8*	37.2	-23.1	12.3	25.9	16.8	44.7
COc1cc(OC)c(NC2=CC(=O)C(=O)c3ccccc32)cc1Cl	79.5*	-0.2	70.0*	53.2*	-292.5	-23.0	87.1*	72.9*	9.7	-7.6
Fc1cccc2sc(N3CCOCC3)nc12	-23.4	14.0	-8.6	4.5	2.6	·	·	·	·	·
Nc1ccc(C(=O)N/N=C\c2ccc(OC(=O)c3ccccc3Cl)cc2)cc1	-16.3	2.9	-3.8	-0.9	-46.2	·	·	·	·	·
S=C(NCc1ccccc1)NNc1ccccc1	-13.9	-11.9	1.0	5.9	25.9	·	·	·	·	·
COc1ccccc1N1CCN(S(=O)(=O)CCNC(=O)C2CCCCC2)CC1	-8.1	-4.6	-9.3	-3.9	16.2	·	·	·	·	·
Cc1ccn2c(C(=O)c3ccc(Cl)cc3)cnc2c1	69.8*	4.5	31.1	51.9*	-24.3	28.1	34.2	69.5*	61.8*	47.5
Cc1ccc(C=C2SC(=S)N(CCCC(=O)Nc3cccc(C(=O)O)c3)C2=O)cc1	·	·	·	·	25.9	·	·	·	·	·
O=C(O)C1CCN(Cc2ccccn2)CC1	82.9*	0.4	4.8	2.2	14.6	11.0	1.2	5.2	5.9	3.0
CCc1ccc2oc(-c3cccc(N)c3)nc2c1	95.6*	5.8	95.3*	98.1*	-283.8	41.7	97.5*	101.7*	93.5*	95.8*
Cn1c(SCC(=O)Nc2cccc(F)c2)nc2c(c1=O)SCC2	-6.6	10.6	-2.5	0.5	7.4	·	·	·	·	·
Cc1ccc(NC(=O)C2CCCN(S(=O)(=O)c3cccc4cccnc34)C2)cc1 (stereo not given)	6.8	-4.2	6.1	-0.6	8.8	·	·	·	·	·
COc1ccc(-c2cn3ccc4ccccc4c3n2)cc1	92.2*	2.2	83.4*	92.3*	i	29.6	85.6*	100.3*	86.8*	46.1
SMILES	SENP6 inh	Platelet DG rel	SENP8 block-1	SENP7 block	SENP8 block-2	SENP8 conf	SENP6 conf	SENP7 confirm	Casp3 select	SENP luc ctr
Cc1ccc(O)c(NC(=O)c2noc3c2CCCCC3)c1	-42.6	10.1	76.1*	79.7*	-3.8	30.0	24.4	45.5	21.0	41.4
Cn1cccc1/C=C1\SC(=Nc2ccccc2)NC1=O	80.3*	-37.6	72.2*	64.8*	18.5	44.1	60.9*	63.9*	62.7*	26.7
O=C(Nc1ccc2c(c1)OCCO2)c1cccs1	76.4*	17.1	46.3	72.5*	28.2	51.4*	50.0*	84.7*	80.6*	68.3*
COc1ccc(-n2c(O)c(/C=N/NS(=O)(=O)c3ccc(C)cc3)c3ccccc3c2=O)cc1OC	6.8	11.7	-0.4	5.6	-150.3	·	·	·	·	·
Cc1ccc(C(=O)COC(=O)c2cccc(NC(=O)c3ccc([N+](=O)[O-])cc3[N+](=O)[O-])c2)cc1	66.9*	0.4	34.5	66.3*	9.8	22.4	43.6	68.8*	45.1	46.1
CCOc1cc(C(=O)Nc2cc(C)on2)cc(OCC)c1OCC	-1.7	1.0	-1.8	-6.9	10.3	·	·	·	·	·
COc1ccc(Nc2nnc(-c3ccncc3)s2)cc1Cl	73.0*	8.2	65.9*	95.6*	-275.9	29.8	23.5	43.6	54.2*	6.3
COc1ccc(N=Cc2sc3ccccc3c2Cl)cc1	29.7	-2.0	24.7	57.6*	30.7	10.1	22.3	36.0	37.3	14.6
O=[N+]([O-])c1ccc(/C=N/N=C/c2ccc([N+](=O)[O-])o2)o1	·	·	·	·	37.4	·	·	·	·	·
c1ccc2nc(-c3nc4ccccc4o3)ccc2c1	98.4*	?	96.9*	99.9*	-296.4	98.0*	99.8*	102.2*	98.6*	94.8*
Cc1c(NC(=O)c2ccc(NC(=O)C3CC3)cc2)cccc1C(=O)O	53.4*	1.1	27.0	56.8*	8.2	47.9	43.5	76.9*	14.6	34.8
N#Cc1c(NC(=O)c2ccc(Br)o2)n(-c2ccccc2)c2nc3ccccc3nc12	13.9	-3.1	92.6*	76.6*	-429.2	33.4	90.4*	82.5*	2.8	7.0
CC[C@H](C)[C@H](NC(=O)c1ccccc1)C(=O)Nc1ccc(S(=O)(=O)Nc2cc(C)nc(C)n2)cc1	-29.6	-0.7	-6.1	-3.2	30.4	·	·	·	·	·
Cc1occc1C(=O)Nc1ccc2ccccc2c1	-8.3	21.1	82.2*	-4.8	-18.2	7.0	95.6*	102.3*	91.7*	94.7*
